About 83,000 compounds went through this panel and 20% of them were active in at least one assay; those are over-represented in the sample as a whole.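 How to read the values: 0–100, growth inhibition (40 = 60% inhibited); 0, no net growth; -100 to 0, cell death (-40 = 40% of starting cells died; -100 = all dead).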 Active and inactive are the calls of the source. Rule for the calls: active = growth percent below 10; inactive = the rest.

The source of these data is PubChem BioAssay (NCI).

For this assay, the system named is SNB-75 CNS. The assay is described as follows: NCI-60 one-dose screen, 48 h (100 = growth as untreated, 0 = no growth, -100 = all killed). As to conditions: 10 µM unless noted.
Regarding `CCCCC(=O)c1ccco1`, the growth is 86.8% (inactive). For the molecule `C=C(C)[C@@H]1CC[C@]2(C)[C@H](CC=C3[C@@H]4[C@H](C)[C@@H](C)CC[C@]4(CO)CC[C@]32C)[C@@]1(C)CCCN`, the growth was 18.5% (inactive). In the case of `COc1ccc2[nH]cc(-c3nc(-c4c[nH]c5ccncc45)cs3)c2c1`, the growth was 76.1% (inactive). In the case of `Oc1ccc(CN2CCC(N3CCCCC3)CC2)c2cccnc12` it was 25.4% (inactive). In the case of `CC(C)(C)c1cc(-c2nc3ccc(N4CCN(S(C)(=O)=O)CC4)cc3[nH]2)cc(C(C)(C)C)c1O` it was 73.8% (inactive); in that of `COc1ccc2c(c1)c(-c1noc(C(=O)c3cn(C)c4ccc(Br)cc34)n1)cn2C`, 101% (inactive). To `C[C@H](NC(=O)[C@@H](C)N)[C@H](Oc1ccc2c(cnn2-c2ccc(F)cc2)c1)c1ccc2c(c1)OCCO2` belongs 61.6% (inactive); to `C=C(C)[C@@H]1CC[C@]2(C(=O)O)CC[C@]3(C)[C@H](CC[C@@H]4[C@@]5(C)C[C@@H](Cc6cn(CCO[C@@H]7O[C@H](COC(C)=O)[C@H](OC(C)=O)[C@H](OC(C)=O)[C@H]7OC(C)=O)nn6)[C@H](O)C(C)(C)[C@@H]5CC[C@]43C)[C@@H]12`, 66.5% (inactive). On to `CCN(CC)CCOc1ccc(-c2c(-c3ccccc3)c(=O)oc3ccccc23)cc1`, for which the growth is 81.8% (inactive). Consider `COc1ccc2c(O)c(/C=C3\N=Nc4ccccc43)oc2c1C[C@@H]1CCNC[C@H]1F`, for which the growth was 51.1% (inactive). To `COc1cc(OC)cc(C2=C3CC[C@@H]4[C@H](CC[C@]5(C)C(=O)CC[C@@H]45)C3=CC3C(O)c4cccnc4N4C(=O)COC234)c1` (stereo partly specified) belongs 72.9% (inactive).
